In the library only some 5.2% were active in any assay of this set; here they are far more common.
PLK1 PBD inh: blocks phosphopeptide binding to human PLK1 polo-box domain; P53350; Plk1 PBD binding of FITC phosphopeptide, fluorescence polarization; Potency, µM, inactives show max response, negative = inhibition, actives largely listed as inhibitors; 360,000 tested, 2.8% active; AID 720504; further: series mostly up to about 57 µM; nearly all actives have a fitted effect of over 65% in size
IDH1 R132H inh: human IDH1 R132H inhibition. IDH1-R132H enzyme, NADPH consumption, diaphorase/resazurin fluorescence. Potency, µM (doses to about 76.6 µM), for inactives: top-dose activity change, negative = inhibition, hits mostly inhibitors. 390,000 tested, 0.093% active. O75874; further: nearly all actives have a fitted effect of over 65% in size
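IDH1-R132H (0.5 ug/mL) preincubated 30 min with compound, then NADPH (0.016 mM) and alpha-KG (2 mM) added; 80 min at RT, pH 7.5. Remaining NADPH coupled via diaphorase/resazurin to fluorescence (540/590 nm); concentration-response curves normalized to no-enzyme control.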
TrxR1 substrate: rat thioredoxin reductase 1 substrate activity | purified TrxR1 substrate turnover, NADPH consumption readout | Potency, µM (titrated, usually from 114 µM), for the others: top-dose activity change, negative = substrate turnover | 390,000 tested, 0.01% active | AID 588456; further: nearly all actives have a fitted effect of over 50% in size
Target sequence (O89049 whole entry, looked up): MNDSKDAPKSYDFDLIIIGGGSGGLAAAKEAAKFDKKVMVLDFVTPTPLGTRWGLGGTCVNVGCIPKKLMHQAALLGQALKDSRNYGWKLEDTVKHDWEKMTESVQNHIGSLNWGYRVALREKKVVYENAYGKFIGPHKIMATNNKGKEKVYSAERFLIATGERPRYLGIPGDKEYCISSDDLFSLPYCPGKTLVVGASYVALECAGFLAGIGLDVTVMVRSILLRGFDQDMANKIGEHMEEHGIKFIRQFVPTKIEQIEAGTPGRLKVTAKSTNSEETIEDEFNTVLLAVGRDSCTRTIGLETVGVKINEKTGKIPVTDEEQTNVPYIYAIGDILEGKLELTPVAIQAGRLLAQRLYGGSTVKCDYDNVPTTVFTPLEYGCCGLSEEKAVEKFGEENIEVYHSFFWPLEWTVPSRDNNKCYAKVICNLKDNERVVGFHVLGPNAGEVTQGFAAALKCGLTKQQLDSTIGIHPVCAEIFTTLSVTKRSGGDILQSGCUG
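Rat TrxR1, dispensed at 90 nM, was prereduced with 400 uM NADPH (final) for 5 min at ~22 deg C, then incubated with compound 15 min before 400 uM selenite. A first-read NADPH fluorescence drop versus no-compound background flagged substrates.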
VDR inh: blocks the human vitamin D receptor; P11473; VDR-SRC2-3 peptide fluorescence polarization, 2 h; Potency, µM, inactives show max response, negative = inhibition, hits mostly inhibitors; 400,000 tested, 0.93% active
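FP read-out; VDR + SRC2-3 coactivator peptide; 23 nl compound by pintool; 2 h RT incubation; reagents held at 4 deg C, protected from light.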
Sfp inh: blocks B. subtilis Sfp PPTase activity. Q9F4F7. Biochemical Sfp PPTase activity, qHTS. Potency, µM, without a hit: largest response in the series, negative = inhibition, most hits filed as inhibitors. 310,000 tested, 3.5% active;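 further: the enzyme is Sfp with the accession as filed and its product quenches rhodamine fluorescence; 0% = enzyme reaction without inhibitor and -100% = no enzyme wells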
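Compounds were incubated with enzyme (final 15 nM) for 15 min at room temperature before substrate addition started the reaction. Fluorescence at 525 nm excitation, 598 nm emission was recorded immediately and after 30 minutes.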
TrxR1 inh: rat TrxR1 inhibition. O89049. recombinant rTrxR1, NADPH fluorescence consumption, selenite substrate. Potency, µM (top dose mostly 114 µM), inactives show top-dose activity change, negative = inhibition, most hits filed as inhibitors. 390,000 tested, 1% active; further: nearly all actives have a fitted effect of over 65% in size
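Rat TrxR1 (90 nM in the dispensed reagent) was pre-reduced with 400 uM NADPH for 5 min at room temperature, then incubated with compound for 15 min. After 400 uM selenite was added, NADPH fluorescence (Ex 340/Em 450 nm) was followed for 8 min.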
Numbers without * were called inactive; ? = inconclusive; . = no result shown; [ ] = dose if it differs, or a comment. The call rests on the fitted dose curve; in most records, active means well fitted curve in the direction sought with a large enough effect; inconclusive means small, poorly fitted or top-dose-only effect, or another doubt; inactive means no such curve, though single readings can be large; an effect the other way counts as inactive or inconclusive. Unless noted, on the % scale 0 is the no-effect control and ±100 the full control effect; potency means the concentration at half of the fitted maximal effect.

SMILES	PLK1 PBD inh	IDH1 R132H inh	TrxR1 substrate	VDR inh	Sfp inh	TrxR1 inh
COc1ccc2c(c1)O[C@@H](c1cccc(C(F)(F)F)c1)[C@H](OC(=O)Nc1ccc(C)c(Br)c1)C2=O	.	.	.	-2%	16%	.
CS(=O)(=O)c1cc([N+](=O)[O-])c(Sc2nc3ccccc3[nH]2)c([N+](=O)[O-])c1	1.5µM*	1%	-7%	35µM*	13µM*	1.3µM*
CC1(C(=O)Nc2ccccc2)CCN1C(=O)C1(c2ccccc2)CC1 (stereo not drawn)	-1%	.	.	.	.	.
NC(=S)N=Nc1ccc(NN=C(N)N)cc1	3.8µM*	17%	-9%	18µM*	0.56µM*	20µM*
CCCn1c(SCC(=O)NCc2ccc(C)cc2)n[nH]c1=O	0%	0%	-2%	20%	4%	2%
CCCCOC(=O)c1ccc(NC(=S)NC(=O)c2c(Cl)cnn2C)cc1	-4%	7%	-1%	3%	79µM*	-10%
CCOC(=O)c1c[nH]c2c(C)ccc(Cl)c2c1=O	19µM*	0%	4%[57.1 µM]	79µM*	9%	22%[57.1 µM]
CCCCn1c(=O)c(-[n+]2ccccc2)c([O-])c2ccccc21	-5%	7%	-3%[57.1 µM]	3%	14µM*	-13%
CC(=O)c1cc(Cl)ccc1OC(=O)c1ccco1	-10%	-4%	-5%	-12%	2%	-7%
O=C(N/N=C/C(Br)=C\c1ccccc1)c1ccc2nc[nH]c2c1	-10%	2%	-12%	?	50µM*	?
O=C(CN1C(=O)/C(=C/c2c(F)cccc2Cl)Oc2ccccc21)NCc1ccco1	.	.	.	.	40µM*	.
O=C(c1ccccc1F)N1CCOCC1	-5%	7%	2%	-1%	16%	27%
COc1cc2c(c(OC)c1)C(c1cccc(F)c1F)CC(=O)N2 (stereo not drawn)	.	2%	-6%	-10%	.	-4%
O=C(CN1C(=O)/C(=C/c2ccco2)SC1=S)Nc1ccc(O)c(C(=O)O)c1	?	7%	6%	-6%	50µM*	5%
CC[Si](CC)(CC)O[C@H]([C@@H](C)COCOC)[C@@H](C)COCc1ccc(OC)cc1	.	.	3%	-4%	0%	11%
CCOC(=O)C1=C(C)N=c2s/c(=C\c3cccc(OCC(=O)O)c3)c(=O)n2C1c1ccccc1OC (stereo not drawn)	0%	0%	-4%	?	79µM*	-4%
CCc1ccc(CN(Cc2cccnc2)C(=O)/C=C/c2ccc(OC)cc2)cc1	20%	0%	-3%	-11%	?	8%[57.1 µM]
OCc1cn(-c2ccccc2)nc1-c1cc2ccccc2o1	5%	10%	21%	31%	56µM*	8%
CCCNc1ccc(-c2nc(-c3ccncc3)no2)cc1[N+](=O)[O-]	.	4%	-7%	16%	.	2%
Cc1sc(NC(=O)/C=C/C(=O)O)c(C(N)=O)c1-c1ccc(C(C)(C)C)cc1	27µM*	7%	-12%	79µM*	-55%	-7%
COc1ccc(CC(=O)N2CCN(C(=O)Cc3ccc(OC)cc3)CC2)cc1	?	0%	2%	-8%	26%	3%
Cc1ccc(OC(C)C(=O)N2CCN(c3ccccn3)CC2)cc1 (stereo not drawn)	27µM*	-8%	0%	-24%	.	8%
CN(C)S(=O)(=O)c1cccc(NC(=O)COC(=O)c2cccnc2Cl)c1	0%	1%	0%	20%	.	6%
CCCCOc1cccc(C(=O)NC(=S)Nc2cccnc2)c1	-11%	-1%	-12%	-25%	-3%	25µM*
OCCNc1nc(Nc2ccc(Br)cc2)nc2ccccc12	?	4%	7%	6%	40µM*	20%[57.1 µM]
SMILES	PLK1 PBD inh	IDH1 R132H inh	TrxR1 substrate	VDR inh	Sfp inh	TrxR1 inh
COc1ccc(-c2nnc3ccc(SCC(=O)N4CCOCC4)nn23)cc1	-32%	-3%	0%	-3%	-1%	11%
Cc1cc(O)c(Oc2cc(C)cc(O)c2O)c(O)c1	?	-7%	6%	-21%	5µM*	?
CCOC(=O)c1[nH]c(=O)[nH]c1COC(=O)c1cc2ccccc2o1	?	0%	1%	-24%	19%	3.2µM*
CC(CCC(=O)O)C1CC[C@H]2C3CCC4CC(=O)CCC4(C)[C@H]3CC(=O)C12C (stereo partly drawn)	-4%	17%	0%	22%	3%	8%
Cn1c(N/N=C/c2cc3ccccc3nc2Cl)nc2ccccc21	5%	6%	4%[11.4 µM]	-6%	79µM*	23%[11.4 µM]
Cc1nc(SCc2ccccc2Cl)c(C#N)c(C)c1C	.	15%	-5%	3%	.	1%
O=C(c1cc(Br)ccc1Cl)N1CCN(c2ccccn2)CC1	0%	3%	-8%	-5%	-3%	-12%
CN(Cc1ccco1)c1ccnc(-c2cccc(C#N)c2)n1	.	.	.	35µM*	?	.
O=C(CCCOc1ccc(Cl)cc1Cl)NCCCn1ccnc1	-8%	10%	-7%	15%	1%	-1%
O=C(CC(C(=O)O)c1cccc(Cl)c1)c1ccccc1 (stereo not drawn)	4%	7%	0%	-1%	14%	-5%
CCCn1c(SCC(=O)c2ccc(CC)cc2)n[nH]c1=O	8.4µM*	3%	0%	-26%	-7%	-7%
O=c1cc(CO)oc(C(Nc2ccccn2)c2cccc(F)c2)c1O (stereo not drawn)	24µM*	-5%	-2%	16µM*	10µM*	20µM*
CCc1ccc2c(c1)c(=O)c(S(=O)(=O)c1ccc(Cl)cc1)cn2CC	.	-13%	-1%	-2%	.	9%
Cc1ccc(-n2c(CCC(=O)O)ccc2-c2cccs2)cc1Cl	.	-9%	4%	?	.	50µM*
Nc1cc(OC(=O)c2ccco2)nn1S(=O)(=O)c1ccc(F)cc1	?	-2%	-4%[57.1 µM]	-29%	?	7.1µM*
O=C(Nc1ccc(Cl)cn1)c1cnn2c1NC(=C1CC1)C=C2C(F)F	.	.	6%	.	.	-6%
O=C(O)c1ccc(CSCc2ccccc2)o1	-1%	7%	.	.	.	.
